Pf Dd2 inh = blocks in vitro growth of P. falciparum Dd2; actives 4.3% (n = 120,000); P. falciparum Dd2 growth, SYBR Green, 72 h; Potency, µM (highest dose often 28.9 µM), for the others: top-dose activity, negative = inhibition, hits mostly inhibitors; AID 1347417; active means well fitted inhibition curve with a large enough effect;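 further: plate controls were DMSO vehicle for no effect and reference drug for full effect; nearly all actives have a fitted effect of over 65% in size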
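Infected erythrocytes (Dd2, 0.3% parasitemia, 2.5% hematocrit final) are added to compound in RPMI-1640/Albumax II medium, grown 72 h at 37C in low oxygen, then lysed with saponin/Triton-X containing SYBR Green and read by fluorescence.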
The depositor's hits bear a star; i = inactive; [ ] = another dose, or the depositor's remark. Many of the other results were omitted from the sample, so hits are more common in it than they were. Potency means the concentration at half of the fitted maximal effect.

SMILES	Pf Dd2 inh
CCN(CC)C(=O)C1CCN(c2nnc(C)c3c(C)n(-c4ccc(Cl)cc4)nc23)CC1	82%[5.79 µM]
Cc1cnc(C(=O)N2CCc3ccc(S(=O)(=O)Nc4cccnc4)cc3C2)cn1	-11%
Fc1ccc(OC2CNC2)cc1F	-22%[44.1 µM]
O=C(NC[C@H]1OC[C@@H](NC2CCC2)[C@@H]1O)c1ccncc1	-5%[44.1 µM]
CCc1nncn1C1CCN(S(=O)(=O)c2cc(F)ccc2C)CC1	2%
COc1ccc2nc(C[C@@H]3C[C@@H](C(C)C)[C@H](CNC(=O)CC4(CC(=O)O)CCCC4)C=C3C)[nH]c2c1	i
CCc1ccccc1NC(=O)c1sc2nc(C)cc(COC)c2c1N	-9%
Cn1c(CO[C@H]2CN(Cc3ccc(S(C)(=O)=O)cc3)C[C@H]2F)nc2ccccc21	-6%[44.1 µM]
COc1ccccc1N1CCN(C(=O)CSc2nc(C)cc(=O)[nH]2)CC1	54%
O=c1c2nc(NCc3ccccc3)ccc2ncn1Cc1ccccc1	i
O=C(C1CCCO1)N1CCc2c(n(Cc3ccccc3)n(-c3ccccc3)c2=O)C1 (stereo not given)	14%[44.1 µM]
CN(C)Cc1cn(C[C@H]2C[C@@H](NC(=O)c3ccc4c(c3)OCO4)[C@H](O)[C@@H]2O)nn1	i
COc1ccc(CC(=O)NC2CCN(c3cc(-c4ccc(Cl)cc4)[nH]n3)CC2)cc1	-15%
O=C(NC(=O)c1ccc(F)cc1)Nc1ccc(-c2cc(C(F)(F)F)nn2-c2ccccc2)cc1	27%
CNC(=O)C1CCC(Cn2c(=O)c3sccc3n(CC(=O)N3CCC(C)CC3)c2=O)CC1 (stereo not given)	8%
O=C(NC1CCCN(c2cc(-c3ccccc3)[nH]n2)C1)c1cccc(Br)c1 (stereo not given)	-9%
CN1C(=O)[C@H]2CN(Cc3ccc(C(F)(F)F)cc3)C[C@H]2C1=O	i
Cc1noc(C)c1S(=O)(=O)N1CCC2(CC1)C(=O)N(C)c1ccccc12	3.5µM*
O=C(Cc1ccccc1F)N1CCC(c2nc3c(nnn3Cc3ccc(F)cc3)c(=O)[nH]2)CC1	-17%
COc1ccc(C(=O)Nc2ccc3c(c2)CN(Cc2cc(F)cc(F)c2)C(=O)C(C)O3)cc1 (stereo not given)	-14%
CC(C)CNC(=O)N1CCC2(CC1)CC(C(=O)N1CCOCC1)N(C)C2 (stereo not given)	6%
COc1cc(CN2CCC[C@H]2c2nc(-c3ccc(-c4ccncc4)nc3)no2)cc(OC)c1OC	5µM*
COc1ccc(F)c(-c2nc(CN3CCN(S(N)(=O)=O)CC3)c(C)o2)c1	-1%
COc1ccccc1OCCn1cc(C(=O)c2cccs2)c2ccccc21	i
O=C(NCc1cccs1)C1CCN(c2nc3ncccc3o2)CC1	-22%[44.1 µM]
SMILES	Pf Dd2 inh
CCN1C[C@@H]2C(C(=O)Nc3cccc(Cl)c3)=NO[C@@H]2C1	-7%[44.1 µM]
Cc1nc(N2CCC(NC(=O)Cc3cccs3)CC2)cc(C(F)(F)F)n1	i
O=C(C1CCC1)N1CC(Oc2ccccc2-c2nc(-c3cnccn3)no2)C1	10µM*
CC(C)CN1C(=O)c2cccn2CC1C(=O)NCCN1CCOCC1 (stereo not given)	50%
COc1ccc(CCC(=O)N2CCC(Cc3nc(-c4ccccc4)no3)CC2)cc1	-22%
CC1CCN(C(=O)[C@@H](C)C2CC[C@@]3(C)CC[C@H](NC(=O)c4ccccn4)[C@@H](C)[C@@H]3[C@H]2O)CC1 (stereo not given in full)	-6%
O=C(NCc1ccccc1)C1CCC(=O)N1C1CCNCC1 (stereo not given)	11%
O=C1NC2(CCCN(C(=O)c3ccc(F)cc3)C2)COc2ccccc21 (stereo not given)	i
O=C(NCc1ccncc1)C1CN(S(=O)(=O)c2cccnc2)CC12CCCCC2 (stereo not given)	-15%
COc1ccc(NC(=O)N2CCCC(Cn3cnc4cccnc43)C2)c(OC)c1 (stereo not given)	-22%
O=C(c1ccc(C(F)(F)F)cc1)N1CCCC2(C1)C(=NC1CCCCC1)NC(=O)N2c1cc(F)cc(F)c1 (stereo not given)	41%
Cn1cnnc1CC1CCCNC1 (stereo not given)	16%
COc1cccc(CN2C(=O)c3ccccc3Sc3ccc(C(=O)NCCc4ccc(Cl)cc4)cc32)c1	11µM*
COCC(=O)N(C)C1CCCc2ccccc21 (stereo not given)	-23%[44.1 µM]
Cc1ccc(NC(=O)Cn2cc3c(n2)CCCC3)c(C)c1	3%
CCN(Cc1ccccc1)c1nc2c(S(=O)(=O)c3ccccc3)nnn2c2ccc(Cl)cc12	6.3µM*
FC(F)(F)CN1C2CCC1CN(c1nnc(Cl)c3ccccc13)C2	0.71µM*
Fc1ccc(-c2noc([C@@H]3CCCN3Cc3ccc(Cl)cc3)n2)nc1	i
COCCOC1CCOC2(CCN(C(=O)c3ccccc3OC)CC2)C1 (stereo not given)	-26%
CCOc1ccccc1NC(=O)CSc1nc2cc(OC)c(OC)cc2c2nc(-c3ccccc3)nn12	-1%
CCC(O)c1cc2n(n1)CCN(C(=O)c1cnn(-c3ccccn3)c1C)C2 (stereo not given)	-6%
NCc1cccc(-c2ccc(F)cc2F)c1	13µM*
Cn1cccc1CN1CCC2(CC1)C(=NC1CCCCC1)NC(=O)N2c1cccnc1	54%
CN1C(=O)C2(CCN(C(=O)C3CCCC3)CC2)c2ccccc21	13%
CCS(=O)(=O)N1CCC[C@H]1C(=O)N1CCCCCCNC(=O)CC1	5%
SMILES	Pf Dd2 inh
CC[C@H]1CN(C(=O)C(C)(C)C)CC[C@H]1CC(=O)NCc1ccc(F)cc1	i
CC(C)C[C@@H](NC(=O)C1=C[C@@H](NC(=O)Nc2ccc(F)cc2F)[C@@H](O)[C@H](O)C1)C(N)=O	5%
O=C(NCCCN1CCCc2ccccc21)C1Cn2cccc2C(=O)N1Cc1cccnc1 (stereo not given)	8.9µM*
COc1ccc(NC(=O)N2CCC(N3CC4CC(C3)[C@H]3CCCC(=O)N3C4)CC2)cc1OC (stereo not given in full)	3%
CCCNC(=O)[C@@H]1Cc2c[nH]c3cccc(c23)[C@H](CC(C)C)N1	i
CC(C)(C)CNC1(Cc2cc(-c3ccccn3)on2)COC1	i
Clc1ccc(-c2cnc([C@@H]3COCCN3Cc3ccccc3)[nH]2)cc1	10µM*
Cc1ccc(-n2c(C)nc3c(cnn3-c3ccccc3)c2=O)cc1	14%
O=C1NCCCCCCN[C@H]2C[C@H](C(=O)N3CCc4ccccc4C3)C[C@@H]12	6.3µM*
CCC(=O)N1CCCC(c2nc(C(C)C)no2)CCNC(=O)CC1 (stereo not given)	-2%
CCc1ccc(NC(=O)C2CCCN(S(=O)(=O)c3ccc(F)cc3)C2)cc1 (stereo not given)	4%
CCOC(=O)C(C)NC(=O)c1c(C)oc2ncn(CC(C)C)c(=O)c12 (stereo not given)	12%
NC(=O)C1CCN(C(=O)c2ccc3c(c2)N(Cc2cccc(Cl)c2)C(=O)c2ccccc2S3=O)CC1 (stereo not given)	i
O=C(Nc1nc2n(n1)C(c1ccc(F)cc1)C=C(c1ccc(Cl)cc1)N2)c1ccc([N+](=O)[O-])cc1 (stereo not given)	4µM*
CCn1cc(S(=O)(=O)c2ccc(C)cc2C)c(=O)c2cc(F)c(N3CCCC3)cc21	11µM*
COc1ccccc1-c1cc2c(ccn2Cc2ccncc2)c(N2CCOCC2)n1	-3%[44.1 µM]
Cn1nnnc1SCCCNCc1cccc(OCc2ccccc2Cl)c1	10µM*
CCn1c(NCc2ccc(OC)c(OC)c2)nc2ccccc21	-5%
Cc1ccc(NC(=O)Cn2c(=O)n(Cc3ccco3)c(=O)c3ccc(C(=O)NC4CCCC4)cc32)c(C)c1	1%
COc1ccccc1C(=O)N1C2CCCC1CC(=O)C2	3%[44.1 µM]
